MEX-5 binding = MEX-5 zinc finger RNA-binding disruptors – biochemical, C. elegans, fluorescence polarization, MLPCN library, primary screen | activity score (negative = inhibition of binding), % at 10 µM | 0.38% of 300,000 active | AID 1832, 2009 | Zinc finger protein mex-5 (Caenorhabditis elegans), Q9XUB2 | MEX-5/FITC-TCR2 RNA binding; hits give low values;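 active means inhibition past about -25% in most replicates, and total fluorescence under double the plate's negative control median, limit read from the data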
EBV gp42 inh = Epstein-Barr virus gp42 inhibitors, primary screen, biochemical, uHTS, fluorescence polarization; Glycoprotein 42 (Epstein-Barr virus (strain AG876)), Q1HVG2; inhibition, % (tested at 21.74 µM); Fluorescence polarization binding assay, mP read-out; 0.42% of 220,000 active; in the data active means inhibition above about 50%
Target sequence (Q1HVG2 whole entry, looked up): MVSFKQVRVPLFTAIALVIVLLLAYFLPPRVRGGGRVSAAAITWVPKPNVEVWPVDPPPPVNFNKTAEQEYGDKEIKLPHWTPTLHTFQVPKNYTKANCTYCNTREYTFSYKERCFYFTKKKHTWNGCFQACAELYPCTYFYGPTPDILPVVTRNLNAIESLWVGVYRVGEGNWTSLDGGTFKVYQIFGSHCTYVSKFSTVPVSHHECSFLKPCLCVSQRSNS
GLD-1 TGE inh = GLD-1/TGE RNA complex disruptors, primary screen, biochemical, fluorescence polarization. Female germline-specific tumor suppressor gld-1 (Caenorhabditis elegans), Q17339. purified GLD-1 + fluorescein TGE RNA. inhibition, % at 5.96 µM. 0.44% of 320,000 active;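 active means percent inhibition above a per-plate cutoff, the plate mean of test compounds plus 3 SD, cut at about 30% in these data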
MCL1-BIM inh = inhibitors of MCL1 binding to BIM-BH3, primary screen, biochemical, fluorescence polarization. inhibition, % at 10.9 µM. Induced myeloid leukemia cell differentiation protein Mcl-1 (Homo sapiens), Q07820. GST-MCL1 / FITC-Bim-BH3 fluorescence polarization. 0.68% of 320,000 active;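 active means inhibition above the mean inhibition of all tested compounds plus 3 SD, set per campaign, cut at about 40% in these data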;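 further: higher means more loss of mP so more displacement of Bim peptide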
BCLXL inh = inhibitors of human Bcl-xL, primary screen, biochemical, fluorescence polarization, HTS; Bcl-2-like protein 1 (Homo sapiens), Q07817; GST-Bcl-xL / FITC-Bim BH3 peptide fluorescence polarization; inhibition, % at 10.9 µM; 0.7% of 320,000 active;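 active means inhibition above the mean of all tested compounds plus 3 SD, cutoff set per campaign, cut at about 30% in these data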;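 further: inhibitors lower millipolarization by displacing the labeled peptide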
Target sequence (Q07817 whole entry, looked up): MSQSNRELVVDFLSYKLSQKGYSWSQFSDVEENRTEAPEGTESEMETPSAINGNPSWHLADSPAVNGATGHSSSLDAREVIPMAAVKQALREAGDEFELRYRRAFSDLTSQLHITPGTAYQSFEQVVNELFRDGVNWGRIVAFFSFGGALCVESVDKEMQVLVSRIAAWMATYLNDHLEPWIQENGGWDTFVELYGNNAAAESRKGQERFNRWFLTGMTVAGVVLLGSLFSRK
Bcl-xL conf = Bcl-xL inhibitors blocking Bim BH3 binding, confirmation, counter-screen for MCL1 inhibitor project, biochemical, fluorescence polarization; shares compounds with MCL1-BIM inh; GST-Bcl-xL / FITC-Bim BH3 peptide FP binding; inhibition, % at 10.9 µM; 54% of 1,700 active;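 active means inhibition above a cutoff equal to the mean inhibition of all tested compounds plus 3 SD, cut at about 30% in these data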
MCL1 inh confirm = inhibitors of MCL1 binding to BIM-BH3, confirmation, biochemical, fluorescence polarization, triplicate; inhibition, % at 10.9 µM; 61% of 1,700 active; GST-MCL1 / FITC-Bim-BH3 fluorescence polarization; shares compounds with MCL1-BIM inh; AID 2168, 2009;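 active means inhibition above the average of all tested compounds plus 3 SD, cut at about 40% in these data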
Numbers stand for hits; i = inactive; ? = inconclusive; nt = not tested or not shown; + = active, no number. The list is not random: actives were taken first. Their share in the collection is about 1.3%.

SMILES	MEX-5 binding	EBV gp42 inh	GLD-1 TGE inh	MCL1-BIM inh	BCLXL inh	Bcl-xL conf	MCL1 inh confirm
COc1ccccc1NC(=O)C(=O)Nc1ccc2c(c1)N(C(=O)C1CC1)CCC2	i	nt	nt	nt	nt	nt	nt
O=C(O)c1cc(-c2ccc(/C=C3\NC(=O)N(c4ccc(Cl)cc4)C3=O)o2)ccc1Cl	?	i	i	72	i	32	55
CCOC(=O)CNc1ccc2c(c1)OCO2	i	i	84	176	154	i	i
N#Cc1cccc(NC(=O)CSc2ccc3c4c(cccc24)C(=O)c2ccccc2-3)c1	i	107	61	75	73	185	183
COC(=O)c1ccc(N)c(N=CC2=C(O)CC(C)(C)CC2=O)c1	i	i	73	89	87	i	i
COC(=O)C1Sc2[nH]c(=O)sc2C(c2ccc(Cl)cc2)C1C(=O)OC (centres undefined)	i	i	i	i	i	nt	nt
c1ccc(-c2nnc(CN3CCCCC3)o2)cc1	i	nt	i	i	i	nt	nt
O=C(CN1CCSC1=O)N1CCN(S(=O)(=O)c2ccc(Cl)cc2)CC1	nt	nt	i	i	i	nt	nt
COc1ccc(-n2ncc3c2CC(C)(C)CC3NC(=O)CSc2ccccn2)cc1 (centres undefined)	i	nt	i	i	i	nt	nt
O=C(O)CCN1C(=O)/C(=C/c2cn(-c3ccccc3)nc2-c2cccs2)SC1=S	nt	i	nt	nt	nt	nt	nt
COc1ccc(OC(C)C(=O)N2CCCc3ccccc32)cc1 (centres undefined)	i	i	i	i	i	nt	nt
CCCNc1nc(C)cc(-c2cc(-c3ccc(Cl)cc3)on2)n1	i	i	i	i	i	nt	nt
COc1ccc(SC[C@H](C)CN2CC[C@H](C(C)(C)C)CCC2=O)cc1	nt	nt	i	i	i	nt	nt
C[C@H](CCC(=O)O)[C@H]1CC[C@H]2[C@@H]3[C@H](O)C[C@@H]4C[C@H](O)CC[C@]4(C)[C@H]3CC[C@]12C	nt	nt	i	i	i	nt	nt
CCC1(C)Cc2c(sc3nc(SC)[nH]c(=S)c23)CO1 (centres undefined)	i	nt	32	57	50	i	i
O=C(CN1CCSC1=O)N1CCN(S(=O)(=O)c2ccccc2)CC1	nt	nt	i	55	i	i	i
Oc1oc(-c2ccccc2)nc1/C=N/c1nccs1	i	i	i	i	i	nt	nt
CC(=O)C(Sc1nc(NC(C)(C)C)nc(N(C)C)n1)C(C)=O	i	i	i	193	i	i	i
Cc1noc(/C=C/N(C)C)c1S(=O)(=O)N1CCCC(C(=O)NC2CCCCC2)C1 (centres undefined)	i	i	i	i	i	nt	nt
COc1ccc(N2CCN(CCCNC(=O)C(=O)c3c(C)n(C)c4ccccc34)CC2)cc1	i	nt	i	i	i	nt	nt
CCN(CC)S(=O)(=O)c1ccc(OC)c(NC(=O)CSc2cc(C)ccc2C)c1	i	i	i	i	i	nt	nt
Cc1ccccc1N1CCN(C2=NC(=O)/C(=C\c3cccs3)S2)CC1	i	i	i	46	i	i	i
CCOc1ccc(/C=C/C(=O)Nc2ccc(OC)cc2[N+](=O)[O-])cc1	?	i	63	83	57	60	68
COc1cc(/C=N/NC(=O)c2ccccc2O)ccc1OC(=O)CC1SC(=O)NC1=O (centres undefined)	i	i	i	i	i	nt	nt
O=C(O)C(S)C(S)C(=O)O (centres undefined)	i	nt	i	84	i	38	86
SMILES	MEX-5 binding	EBV gp42 inh	GLD-1 TGE inh	MCL1-BIM inh	BCLXL inh	Bcl-xL conf	MCL1 inh confirm
COc1ccccc1NC(=O)CC(NC1CCCCC1)C(=O)O (centres undefined)	i	i	i	62	i	i	i
COc1ccc(NC(=O)CCl)cn1	-60	71	82	111	105	84	115
Cc1ccccc1C(=O)NNC(=O)CSc1nc2ccccc2c(=O)[nH]1	i	i	i	i	i	nt	nt
CCOc1cc(NC(=O)c2cnccn2)c(OCC)cc1NC(=O)c1cccc(F)c1	i	i	i	i	i	nt	nt
CN(C)CCN(CC1CCCN(Cc2ccccc2F)C1)C(=O)c1ccc(Cl)cc1 (centres undefined)	i	nt	i	i	i	nt	nt
CCCCC1=CC2=C(c3ccco3)C(=O)C(C)(OC(=O)c3ccc(OC)cc3)C(=O)C2=CN1c1ccccc1 (centres undefined)	i	i	44	50	49	i	i
CCC1=NNc2cccc3c(OC)ccc1c23	i	i	i	126	116	45	i
C=CCOc1ccc(C2C3=C(CCCC3=O)N(CC(=O)O)C3=C2C(=O)CCC3)cc1OCC	i	nt	i	i	i	nt	nt
CC(C)c1ccc(NC(=O)COC(=O)C2CC3C=CC2C3)cc1 (centres undefined)	nt	nt	i	nt	nt	nt	nt
C=CCN1C=C2C(=O)C(C)(OC(=O)c3ccc(OC)cc3)C(=O)C(c3ccco3)=C2C=C1CCCC (centres undefined)	i	i	54	71	67	41	62
CC(C)(C)C(=O)[C@@H]1[C@@H]2C(=O)N(Cc3ccccc3)C(=O)[C@@H]2[C@H]2c3ccccc3C=CN12	nt	i	nt	nt	nt	nt	nt
O=C(NCc1ccco1)c1cccc2c1C(=O)c1ccc(N3CCC(Cc4ccccc4)CC3)cc1S2(=O)=O	nt	nt	91	nt	nt	nt	nt
CNc1ccccc1	nt	nt	i	i	i	nt	nt
CN(C)CCP(=O)(c1ccccc1)c1ccccc1	i	i	i	i	i	nt	nt
Cc1cccc(NC(=O)CNC(=O)c2cccc(-n3cccc3)c2)c1C	i	nt	i	49	i	i	57
O=[N+]([O-])c1nn(-c2ccc3c(c2)OCCO3)n(O)c1=NCc1ccccc1Cl	i	i	i	54	42	i	i
CCOC(=O)c1c[nH]c(=O)c(Br)c1O	i	i	i	i	i	nt	nt
CCOc1ccc(C2C=C(c3ccc(C)cc3)Nc3nnnn32)cc1 (centres undefined)	i	i	33	50	59	39	57
Cc1ccc(OCC(=O)OCC(=O)Nc2ccc3c(c2)OCO3)cc1C	nt	nt	i	nt	nt	nt	nt
COc1cc(N)c(Cc2nccc3cc(OC)c(OC)cc23)cc1OC	i	i	i	121	115	i	i
Nc1cnccc1C(=O)O	-30	i	98	125	107	144	174
COC(=O)C1(CCSC)NC(c2ccccc2F)C2C(=O)N(c3ccc4c(c3)OCCO4)C(=O)C21 (centres undefined)	i	i	i	i	i	nt	nt
CC(=O)N1CCc2[nH]c3ccc(C)cc3c2C1	i	nt	i	i	i	nt	nt

Source: PubChem (several laboratories)
